Compounds without any hit were thinned out: in the full panel of roughly 79,000, 15% have a hit. Values without a mark were called inactive. Activity calls are given as the source filed them. Cut-off read from the data, not from the text of the source: active = growth inhibition above about 70%; inactive = the rest.
Experiments:
[1] = NCI Yeast Anticancer Drug Screen. Data for the rad50 strain (AID 155);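 note: 0% = growth of vehicle-only cultures of the same strain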; conditions: S. cerevisiae rad50 strain growth inhibition, stronger effect = higher value
Summary of the method: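 DNA repair mutant yeast, compound exposure, growth read-out; inhibition is taken relative to vehicle.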

[2] = NCI Yeast Anticancer Drug Screen. Data for the mec2-1 strain (AID 157); conditions: S. cerevisiae mec2-1 strain, stronger effect = higher value
Summary of the method: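 Mutant yeast (mec2-1) grown with compound; growth inhibition relative to vehicle control reported.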

[3] = NCI Yeast Anticancer Drug Screen. Data for the sgs1 mgt1 strain (AID 161);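 note: 0% = growth of cultures given vehicle only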; conditions: S. cerevisiae sgs1 mgt1 strain, stronger effect = higher value
Summary of the method: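 This yeast growth screen uses a strain with defined DNA-repair lesions; compound-treated growth is compared with vehicle-treated growth.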

[4] = NCI Yeast Anticancer Drug Screen. Data for the cln2 rad14 strain (AID 165);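 note: 0% = growth equal to vehicle treated cultures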; conditions: S. cerevisiae cln2 rad14 strain, stronger effect = higher value
Summary of the method: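 Readout is yeast growth inhibition versus vehicle-treated controls, using a strain with cln2 and rad14 alterations exposed to compound.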

[5] = NCI Yeast Anticancer Drug Screen. Data for the bub3 strain (AID 167); conditions: S. cerevisiae bub3 mutant strain, stronger effect = higher value
Summary of the method: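 In this screen, a yeast mutant lacking normal mitotic checkpoint function is challenged with compound. Relative growth versus vehicle gives the inhibition value.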

[6] = NCI Yeast Anticancer Drug Screen. Data for the mlh1 rad18 strain (AID 175); conditions: S. cerevisiae mlh1 rad18 strain growth inhibition, stronger effect = higher value
Summary of the method: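 Genetically defined yeast (DNA repair-deficient) exposed to compounds; growth inhibition determined relative to vehicle.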

[7] = at 5.0 µM (retest, dose inferred, filed as 0.5)
[8] = at 50.0 µM (retest, dose inferred, filed as 5.0)

Row | Compound | growth inhibition [1, 7] | growth inhibition [1, 8] | growth inhibition ([1]; at 50.0 µM) | growth inhibition [2, 7] | growth inhibition [2, 8] | growth inhibition ([2]; at 50.0 µM) | growth inhibition [3, 7] | growth inhibition [3, 8] | growth inhibition ([3]; at 50.0 µM) | growth inhibition [4, 7] | growth inhibition [4, 8] | growth inhibition ([4]; at 50.0 µM) | growth inhibition [5, 7] | growth inhibition [5, 8] | growth inhibition ([5]; at 50.0 µM) | growth inhibition [6, 7] | growth inhibition [6, 8] | growth inhibition ([6]; at 50.0 µM)
1 | COc1ccc(SC2=C(N(C)C(C)=O)C(=O)c3ccccc3C2=O)cc1 | 98% (active) | 99% (active) | 99.5% (active) | 97% (active) | 100% (active) | 99.7% (active) | 97% (active) | 100% (active) | 99.7% (active) | 95% (active) | 99% (active) | 99.7% (active) | 99% (active) | 99% (active) | 99.6% (active) | 98% (active) | 99% (active) | 99.6% (active)
2 | CCN(CC)CC(O)CNc1cc(C)nc(/N=C(\N)Nc2ccc(Cl)c(Cl)c2)n1 (configuration not stated) | 0% | 64% | 88.8% (active) | -21% | 34% | 57.3% | -11% | 54% | 87% (active) | -3% | 19% | 31.7% | -2% | 30% | 34.2% | 12% | 86% (active) | 81.2% (active)
3 | N/C(CC(=O)NOC(=O)c1ccccc1)=N/OC(=O)c1ccccc1 | 55% | 99% (active) | 99% (active) | 19% | 99% (active) | 99.5% (active) | 54% | 62% | 99.5% (active) | 6% | 100% (active) | 99% (active) | -6% | 99% (active) | 99.2% (active) | 27% | 99% (active) | 99.2% (active)
4 | Cc1ccc(C2(C)CC/C(=N/O)c3cc(C)c(C)cc32)cc1C (configuration not stated) | 72% (active) | 89% (active) | 90.5% (active) | 61% | 88% (active) | 90.8% (active) | 66% | 90% (active) | 88.7% (active) | 63% | 91% (active) | 91.2% (active) | 80% (active) | 92% (active) | 87.9% (active) | 83% (active) | 92% (active) | 90.5% (active)
5 | CCCCC(O)(c1ccccc1)C(O)(c1ccccc1)c1c(F)c(F)c(F)c(F)c1F (configuration not stated) | 17% | 99% (active) | 81.1% (active) | -3% | 99% (active) | 96.6% (active) | -5% | 98% (active) | 99% (active) | 1% | 98% (active) | 97.3% (active) | -8% | 96% (active) | 98.6% (active) | -4% | 99% (active) | 97.2% (active)
6 | COc1ccc2c(c1)c1c(C)c3cnccc3c(C)c1n2CCCN | 9% | 44% | 74% (active) | 28% | -17% | 27.9% | 2% | 13% | 29.3% | 10% | -9% | -24.1% | 13% | -10% | 46.1% | 9% | 18% | 77.5% (active)
7 | COc1ccc(C(=O)C2Cc3c(ccc4ccccc34)OC2=O)cc1 (configuration not stated) | 4% | 1% | 2.05% | -2% | -11% | -1.25% | -3% | 2% | -7.8% | 7% | 1% | 20.1% | -1% | -2% | -30.4% | -5% | -5% | -11.3%
8 | CCCCc1c2c(nc3c1CC/C(=C\c1ccccc1)C3=O)CCCC2 | -23% | 97% (active) | 65.8% | -7% | 98% (active) | 48.5% | -11% | 97% (active) | 69.6% | -1% | 97% (active) | 38% | -1% | 98% (active) | 54% | -19% | 97% (active) | 49.7%
9 | Nc1ccc(C(=O)/C=C/c2ccccc2O)cc1 | -3% | 37% | -21.9% | -5% | 2% | 28.1% | 15% | -1% | -9% | -19% | -14% | 2.4% | -19% | 23% | -15.8% | -6% | -1% | -1.15%
10 | COC1/C=C\OC2(C)Oc3c(C)c(O)c4c(c3C2=O)C(=O)C=C(NC(=O)C(C)=C/C=C\C(C)C(O)C(C)C2OC(C)(C)OC(C1C)C2C)C4=O (configuration not stated) | -4% | 93% (active) | 28.9% | 24% | 37% | 33.5% | 1% | 52% | 41.8% | 19% | 74% (active) | 31.9% | -3% | 93% (active) | 14.9% | 1% | 77% (active) | 38.5%
11 | O=c1onc(-c2ccc(Cl)cc2)c2ccccc12 | 8% | 3% | 6.6% | 4% | 3% | 16.4% | 7% | 5% | -1.2% | 5% | 6% | 82.7% (active) | 2% | 6% | 14.4% | -1% | 4% | 8.15%
12 | COC12C(COC(N)=O)C3=C(C(=O)C(C)=C(N)C3=O)N1CC1C2N1C(=O)c1ccc(Cl)c(Cl)c1 (configuration not stated) | 32% | 93% (active) | 82.2% (active) | 29% | 96% (active) | 85.3% (active) | 12% | 95% (active) | 89.2% (active) | 11% | 94% (active) | 80.5% (active) | 22% | 95% (active) | 83.8% (active) | 37% | 95% (active) | 88% (active)
13 | O=C1/C(=C/c2cccc(F)c2)CCCc2ccccc21 | 3% | 50% | 70% (active) | 4% | 36% | 37.2% | 13% | 67% | 82.5% (active) | -14% | 14% | 12.3% | 14% | 81% (active) | 75.5% (active) | 2% | 75% (active) | 72.7% (active)
14 | O=C(CC1(O)C(=O)Nc2c(Cl)cccc21)c1ccc(Cl)cc1 (configuration not stated) | 9% | 45% | 18.6% | 8% | 29% | 20.8% | -19% | 36% | 33.8% | 17% | 71% (active) | 19.4% | 10% | 72% (active) | 19.4% | -7% | 54% | 28.3%
15 | S=C(Nc1ccccc1)SCc1ccc(Cl)cc1 | 1% | 96% (active) | 90.6% (active) | -6% | 98% (active) | 67.2% | 1% | 96% (active) | 84.7% (active) | -6% | 96% (active) | 38.5% | -5% | 97% (active) | 86.4% (active) | -7% | 97% (active) | 85.5% (active)
16 | CCC[CH2][Ge]([CH2]CCC)([CH2]CCC)[O]C(=O)CC(=O)c1ccccc1 | 10% | 62% | 53.3% | -3% | 65% | 45.1% | 6% | 41% | 32.2% | 1% | 20% | 43.5% | -17% | 27% | 79.5% (active) | -1% | 46% | 67.4%
17 | CC(CCC(=O)O)[C@H]1CCC2[C@H]3C(CC[C@@]21C)[C@@]1(C)CCC(O)C[C@H]1C[C@@H]3O (some centres not stated) | -11% | 46% | 75.1% (active) | -13% | 56% | 73.2% (active) | -10% | 60% | 79.3% (active) | 2% | 73% (active) | 73% (active) | -13% | 86% (active) | 56.1% | -26% | 76% (active) | 71.6% (active)
18 | CC1C(c2ccc(Cl)cc2)c2cc3c(cc2OC1N1CCOCC1)OCO3 (configuration not stated) | -19% | 6% | 48.4% | -30% | -7% | 58.4% | -24% | -4% | 82.2% (active) | -27% | 5% | 90% (active) | -29% | -24% | 91.3% (active) | -39% | 8% | 59.4%
19 | CCCCCCCCCCCCCCC[C@@H](O)C[N+](C)(C)CCO | 28% | 98% (active) | 90.5% (active) | 91% (active) | 99% (active) | 92.8% (active) | 50% | 98% (active) | 90% (active) | 42% | 98% (active) | 88.5% (active) | 69% | 98% (active) | 87.1% (active) | 57% | 98% (active) | 92.3% (active)

From PubChem BioAssay (NCI)
